Data as given in PubChem BioAssay AID1347383 (Zoeller Lab, School of Medicine, Boston University, 2020).
Activity calls are given as the source filed them.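 How the source made its calls: active means cell survival after UV exposure 2 SD above solvent-only control wells at 10 µM, confirmed on one or two repeats; inactive means the rest.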

Test: protection of CHO cells from pyrene-fatty acid UV killing, primary screen, phospholipid biosynthesis inhibitor project, ZR-82 cells, Analyticon library, screen 2 (AID 1347383);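 further: survival reflects blocked phospholipid synthesis cutting uptake of the phototoxic fatty acid; compound and fatty acid exposure 3 h then viability read next day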
Settings: ZR-82 CHO cells, CellTiter Blue, at 10 µM; peroxisome-deficient CHO-K1 variant, with DGAT-1, DGAT-2 and ACAT inhibitors unless noted

| Structure (SMILES) | outcome |
| --- | --- |
| CC[C@H]1CN2CC[C@H]1C[C@H]2[C@H](O)c1ccnc2ccc(OC)cc12 | inactive |
| COc1ccc(/C=C/c2cc(O)cc(O)c2)cc1 | inactive [setting not given] |
| CCC1CC2CN3CCc4c([nH]c5ccccc45)C(C(=O)OC)(C2)C13 (configuration not stated) | inactive |
| COc1cc2c(cc1OC)[C@@]13CCN4CC5=CCO[C@H]6CC(=O)N2[C@H]1[C@H]6[C@H]5C[C@H]43 | inactive [setting not given] |
| C=C1C(=O)CC2OC2(C)CC2OC(=O)C(=C)C2C(O)C1OC(=O)/C(C)=C\C (configuration not stated) | inactive |
| C[C@]12CC[C@H](O[C@@H]3O[C@H](CO)[C@@H](O)[C@H](O)[C@H]3O)CC1CC[C@@H]1C2CC[C@]2(C)[C@@H](C3=CC(=O)OC3)CC[C@]12O (some centres not stated) | inactive |
| C/C=C1/CN2C3CC1C(CO)C2Cc1c3[nH]c2ccccc12 (configuration not stated) | inactive |
| CO[C@H]1[C@H](O)[C@H](O[C@H]2CC[C@]3(C)C4CC[C@]5(C)[C@H](C6=CC(=O)OC6)CC[C@]5(O)C4CC[C@@H]3C2)O[C@@H](C)[C@@H]1O (some centres not stated) | inactive |
| CO[C@H]1[C@H](O)[C@H](O[C@H]2CC[C@]3(C=O)C4CC[C@]5(C)[C@H](C6=CC(=O)OC6)CC[C@]5(O)C4CC[C@@H]3C2)O[C@@H](C)[C@@H]1O (some centres not stated) | inactive |
| C=CCc1cc(OC)c2c(c1)OCO2 | inactive [setting not given] |
| CCC1CN2CCC3(C(=O)Nc4cccc(O)c43)C2CC1/C(=C/OC)C(=O)OC (configuration not stated) | inactive |
| CC1=CC2/C=C(\C)CCC(O)C(O)/C=C/C(=O)C23C(=O)NC(CC(C)C)C3C1C (configuration not stated) | inactive |
